Source: PubChem BioAssay AID1159580 (chemical genetic matrix, 2015)
The campaign covered roughly 5,500 compounds. About 2,000 (36%) were called active. About 18% were inconclusive and are not listed. Cut-off read from the data, not from the text of the source: active = normalized growth mostly below about 0.91 (no sharp cut-off); inconclusive = no clear call, values can overlap the other calls; inactive = mostly above about 0.92. The list shows a part of the results.

Assay: chemical genetic growth profiling, strain panel (AID 1159580);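 note: tested at 20 µM; growth read once vehicle control cultures reached saturation at 30 °C; 1 = growth at the plate median or of vehicle wells; lower values mean less growth of the strain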
Conditions: S. cerevisiae deletion strains, growth OD

Measured: normalized growth

O=S(=O)(O)c1cc(N=C=S)ccc1/C=C/c1ccc(N=C=S)cc1S(=O)(=O)O
inactive: locus YAL021C, strain ccr4, active compounds read low 1.03 | locus YAL026C, strain drs2, active compounds read low 1.01 | locus YAL030W, strain snc1, active compounds read low 1.02 | locus YBL061C, strain skt5, active compounds read low 1.03 | locus YBR009C, strain hhf1, active compounds read low 1.05 | locus YBR023C, strain chs3, active compounds read low 1.02 | locus YBR171W, strain sec66, active compounds read low 1.04 | locus YBR231C, strain swc5, active compounds read low 1.03 | locus YBR279W, strain paf1, active compounds read low 1.01 | locus YCL011C, strain gbp2, active compounds read low 1.02 | locus YCL016C, strain dcc1, active compounds read low 1.03 | locus YCL061C, strain MRC1, active compounds read low 1.02 | locus YCL069W, strain vba3, active compounds read low 1.02 | locus YCR088W, strain abp1, active compounds read low 1.02 | locus YDL005C, strain med2, active compounds read low 1.03 | locus YDL040C, strain nat1, active compounds read low 1.02 | locus YDR001C, strain nth1, active compounds read low 1.02 | locus YDR069C, strain doa4, active compounds read low 1.05 | locus YDR137W, strain rgp1, active compounds read low 1.01 | locus YDR159W, strain sac3, active compounds read low 1.06 | locus YDR195W, strain ref2 1.03 | locus YDR297W, strain sur2, active compounds read low 1.03 | locus YDR334W, strain swr1, active compounds read low 1.02 | locus YDR335W, strain msn5, active compounds read low 1.03 | locus YDR392W, strain spt3, active compounds read low 0.919 | locus YEL003W, strain gim4, active compounds read low 1.02 | locus YEL037C, strain rad23, active compounds read low 1.02 | locus YEL061C, strain CIN8 (second series), active compounds read low 1.02 | locus YER015W, strain faa2, active compounds read low 1.03 | locus YER016W, strain bim1, active compounds read low 1.03 | locus YER111C, strain swi4, active compounds read low 1.03 | locus YER155C, strain BEM2 (second series), active compounds read low 1.04 | locus YFR010W, strain ubp6, active compounds read low 1.03 | locus YGL167C, strain pmr1, active compounds read low 1.03 | locus YGL173C, strain kem1, active compounds read low 1.04 | locus YGL227W, strain vid30, active compounds read low 1.03 | locus YGL240W, strain doc1, active compounds read low 1.03 | locus YGL253W, strain hxk2, active compounds read low 1.03 | locus YHR013C, strain ard1, active compounds read low 1.04 | locus YHR027C, strain rpn1, active compounds read low 1.02 | locus YHR030C, strain SLT2, active compounds read low 0.996 | locus YHR079C, strain IRE1, active compounds read low 1.04 | locus YHR142W, strain chs7, active compounds read low 1.04 | locus YJL092W, strain hpr5, active compounds read low 1.01 | locus YJL095W, strain BCK1 (second series), active compounds read low 1.02 | locus YJL095W, strain BCK1, active compounds read low 0.99 | locus YJL115W, strain asf1, active compounds read low 1.02 | locus YJL129C, strain trk1, active compounds read low 1.06 | locus YJL154C, strain vps35, active compounds read low 1.02 | locus YJL164C, strain tpk1, active compounds read low 0.994 | locus YJL166W, strain qcr8, active compounds read low 1.02 | locus YJL187C, strain SWE1, active compounds read low 1.02 | locus YJR066W, strain TOR1, active compounds read low 0.924 | locus YKL160W, strain elf1, active compounds read low 1.02 | locus YKR026C, strain gcn3, active compounds read low 1.02 | locus YKR091W, strain srl3, active compounds read low 1.03 | locus YLL001W, strain dnm1, active compounds read low 1.01 | locus YLL026W, active compounds read low 1.01 | locus YLL041C, strain sdh2, active compounds read low 1.02 | locus YLR027C, strain aat2, active compounds read low 1.02 | locus YLR113W, strain HOG1, active compounds read low 1.11 | locus YLR221C, strain rsa3, active compounds read low 1.02 | locus YLR258W, strain gsy2, active compounds read low 1.03 | locus YLR262C, strain YPT6 (second series), active compounds read low 1.04 | locus YLR320W, strain mms22, active compounds read low 1.05 | locus YLR342W, strain FKS1, active compounds read low 1.04 | locus YLR357W, strain rsc2, active compounds read low 0.993 | locus YLR370C, strain arc18, active compounds read low 1.03 | locus YLR384C, strain iki3, active compounds read low 1.03 | locus YML120C, strain ndi1, active compounds read low 1.01 | locus YMR058W, strain fet3, active compounds read low 1.01 | locus YMR125W, strain sto1, active compounds read low 1.03 | locus YMR129W, active compounds read low 1.02 | locus YMR205C, strain PFK2, active compounds read low 1.06 | locus YMR231W, strain pep5, active compounds read low 1.02 | locus YNL071W, strain lat1, active compounds read low 1.02 | locus YNL183C, strain NPR1, active compounds read low 0.961 | locus YNL209W, strain ssb2, active compounds read low 1.03 | locus YNL248C, strain rpa49, active compounds read low 1 | locus YNL322C, strain KRE1 (second series), active compounds read low 1.03 | locus YNR049C, strain mso1, active compounds read low 1.03 | locus YOR001W, strain rrp6, active compounds read low 0.999 | locus YOR070C, strain gyp1, active compounds read low 1.01 | locus YOR080W, strain dia2, active compounds read low 1.04 | locus YOR083W, strain WHI5, active compounds read low 1.01 | locus YOR106W, strain vam3, active compounds read low 1.04 | locus YOR231W, strain MKK1, active compounds read low 1.03 | locus YOR265W, strain rbl2, active compounds read low 1.02 | locus YOR270C, strain vph1, active compounds read low 1.04 | locus YOR290C, strain snf2, active compounds read low 0.954 | locus YPL051W, strain arl3, active compounds read low 0.994 | locus YPL078C, strain atp4, active compounds read low 1.02 | locus YPL106C, strain sse1, active compounds read low 1.05 | locus YPL240C, strain hsp82, active compounds read low 1.03 | locus YPL256C, strain CLN2, active compounds read low 1.11
